Results filed as inconclusive are left out. A call without a number means that no potency is given here. A number with no mark means an inactive call. The source made the active and inactive calls. Unless noted, the call rests on the fitted dose curve; in most records, active means well fitted curve in the direction sought with a large enough effect in the repeat runs; inconclusive means weak or mixed curves; inactive means no such curve, though single readings can be large; an effect the other way counts as inactive or inconclusive.
Key:
[1] = molecular target: Nuclear receptor subfamily 1 group I member 3 (Homo sapiens) (UniProt Q14994); test: qHTS assay to identify small molecule agonists of the constitutive androstane receptor (CAR) signaling pathway (AID 1224839); further: nearly all actives have a fitted effect of over 15% in size; further: potency means the concentration at half of the fitted maximal effect;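 on activation: HepG2 cells stably carrying human CAR and a CYP2B6 luciferase reporter; series mostly up to about 92 µM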
Nuclear receptor subfamily 1 group I member 3 (Homo sapiens), sequence (Q14994 whole entry, looked up): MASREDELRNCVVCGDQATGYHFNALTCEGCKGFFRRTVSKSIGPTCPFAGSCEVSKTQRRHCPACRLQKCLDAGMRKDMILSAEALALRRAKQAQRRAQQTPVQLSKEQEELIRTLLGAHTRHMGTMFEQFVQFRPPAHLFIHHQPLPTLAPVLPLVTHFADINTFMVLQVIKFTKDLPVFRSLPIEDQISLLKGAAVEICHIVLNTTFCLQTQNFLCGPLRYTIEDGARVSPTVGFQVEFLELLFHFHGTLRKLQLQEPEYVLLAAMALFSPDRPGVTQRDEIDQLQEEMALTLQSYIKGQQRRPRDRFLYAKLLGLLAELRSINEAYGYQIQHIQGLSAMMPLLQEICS
Summary of the method: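 Compounds tested at 15 concentrations on HepG2 cells stably harbouring hCAR and CYP2B6-2.2kb reporter constructs, co-treated with PK11195 (0.75 uM final), 24 h at 37 C; luminescent reporter signal quantified.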

[2] = qHTS assay to identify small molecule antagonists of the estrogen related receptor signaling pathway with the pleiotropic PPARgamma coactivator (PGC) from Tox21 10K library - cell viability counter screen (AID 1224840; active means well fitted cell-killing curve with a large enough effect in the repeat runs, not every such curve was filed as active; further: nearly all actives have a fitted effect of over 40% in size)
Summary of the method: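 Compounds in DMSO, alongside positive and negative controls, were pinned onto PGC/ERR cells (2,000 per well). Exposure lasted 17.5 hours at 37 C, followed by a 30-minute CellTiter-Fluor incubation and fluorescence reading.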

[3] = qHTS assay to identify small molecule antagonists of the estrogen related receptor signaling pathway with the pleiotropic PPARgamma coactivator (PGC) from Tox21 10K library (AID 1224841; call rule not given here; further: series mostly up to about 92 µM; actives are mostly falling curves and most rising ones were filed inactive; nearly all actives have a fitted effect of over 50% in size)
Summary of the method: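 Compound exposure ran 18 hours at 37 C in PGC/ERR cells (2,000/well) that had first rested 6 hours in a 37 C/5% CO2 incubator. Luciferase activity was then detected with One-Glo after a 30-minute room-temperature step.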

[4] = molecular target: Thyrotropin receptor (Homo sapiens) (UniProt P16473); test: qHTS assay to identify small molecule agonists of the thyroid stimulating hormone receptor (TSHR) signaling pathway (AID 1224843; calls by dose curve; further: nearly all actives have a fitted effect of over 45% in size)
Thyrotropin receptor (Homo sapiens), sequence (P16473 whole entry, looked up): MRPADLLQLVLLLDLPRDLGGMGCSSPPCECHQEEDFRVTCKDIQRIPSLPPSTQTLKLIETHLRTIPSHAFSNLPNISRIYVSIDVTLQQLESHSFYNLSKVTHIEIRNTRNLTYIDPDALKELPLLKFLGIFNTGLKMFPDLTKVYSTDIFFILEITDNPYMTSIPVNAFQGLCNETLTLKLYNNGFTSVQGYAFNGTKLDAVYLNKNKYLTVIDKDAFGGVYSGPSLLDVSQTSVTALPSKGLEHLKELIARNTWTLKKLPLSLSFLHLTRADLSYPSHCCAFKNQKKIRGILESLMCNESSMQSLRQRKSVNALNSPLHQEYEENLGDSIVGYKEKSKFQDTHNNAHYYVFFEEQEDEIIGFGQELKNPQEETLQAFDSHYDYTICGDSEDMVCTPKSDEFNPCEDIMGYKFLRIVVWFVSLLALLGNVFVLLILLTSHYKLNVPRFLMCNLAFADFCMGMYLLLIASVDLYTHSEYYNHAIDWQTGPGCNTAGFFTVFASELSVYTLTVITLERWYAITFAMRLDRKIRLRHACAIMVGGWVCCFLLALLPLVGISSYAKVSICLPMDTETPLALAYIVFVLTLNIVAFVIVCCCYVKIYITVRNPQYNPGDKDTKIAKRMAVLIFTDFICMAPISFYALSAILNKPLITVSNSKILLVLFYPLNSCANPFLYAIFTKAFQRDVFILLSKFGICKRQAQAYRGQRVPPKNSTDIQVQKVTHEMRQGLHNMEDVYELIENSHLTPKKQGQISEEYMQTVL
Summary of the method: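 HEK293 cells stably bearing the thyrotropin receptor were plated at 800 cells/well and challenged with compound (30 min, RT). Accumulated cAMP was quantified via cAMP-d2 competing for cryptate-tagged antibody.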

[5] = qHTS assay to identify small molecule agonists of the hypoxia (HIF-1) signaling pathway - cell viability counter screen (AID 1224844; calls by dose curve; further: nearly all actives have a fitted effect of over 50% in size)
Summary of the method: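 Luminescent ATP content (CellTiter-Glo, 30 min, room temperature) served as the viability measure in HRE-bla ME-180 cells exposed to compounds for 17 hrs in low-serum medium (0.5% dialyzed FBS).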

[6] = qHTS assay to identify small molecule agonists of H2AX (AID 1224845; active means well fitted activation curve with a large enough effect in the signal ratio in the repeat runs, not every such curve was filed as active; the % refers to the signal ratio)
Summary of the method: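 Phospho-H2AX Ser139 measured by HTRF (ex 320 nm; em 665 and 620 nm) after 24 hr antibody incubation. Compounds, 15 concentrations, 0.76% DMSO, were applied to CHO-K1 cells for 3hr at 37C before lysis.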

[7] = qHTS assay to identify small molecule agonists of the hypoxia (HIF-1) signaling pathway (AID 1224846; active means well fitted activation curve with a large enough effect in the signal ratio in the repeat runs, not every such curve was filed as active; the % refers to the signal ratio)
Summary of the method: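 Measured by blue/green FRET after loading CCF4-AM: beta-lactamase expressed from a hypoxia response element in ME-180 cells. Test agents were delivered in DMSO and left 17 hrs; cells had been plated 5 hrs earlier in low-serum (0.5% dialyzed FBS) medium.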

[8] = qHTS assay to identify small molecule agonists of H2AX - cell viability counter screen (AID 1224847; calls by dose curve; further: top concentration of the series differs between compounds; nearly all actives have a fitted effect of over 30% in size)
Summary of the method: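 Compounds tested at 15 concentrations were incubated 3 hr at 37C with wild-type CHO-K1 cells; cellular ATP-based luminescence (CellTiter-Glo) indicated viability.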

[9] = qHTS assay to identify small molecule antagonists of the estrogen related receptor (ERR) signaling pathway from Tox21 library (AID 1224848); further: nearly all actives have a fitted effect of over 50% in size
Summary of the method: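 Reading was by luminescence 30 min after ONE-Glo addition. Before that, ERR cells at 2,000 per well had rested 6 h at 37 C/5% CO2 and then received pin-tooled compounds in DMSO for 18 h at 37 C.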

[10] = qHTS assay to identify small molecule agonists of the estrogen related receptor signaling pathway with the pleiotropic PPARgamma coactivator (PGC) from Tox21 10K library (AID 1224842); further: nearly all actives have a fitted effect of over 15% in size
Summary of the method: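 Luminescence from One-Glo (30 min, room temperature) measured after PGC/ERR cells had 18 h at 37 C with pinned compound (23 nL in DMSO). Cells had been seeded at 2,000 per well and pre-incubated 6 h.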

Row | Structure (SMILES) | Potency [1] | outcome [2] | outcome [3] | outcome [4] | outcome [5] | outcome [6] | outcome [7] | outcome [8] | Potency [9] | outcome [10]
1 | ONc1ccccc1 | 60.5 µM (active) | inactive | inactive | inactive | inactive | inactive | inactive | inactive | inactive | –
2 | CC(C)(CO)C(O)C(=O)NCCCO (stereo unspecified) | inactive | inactive | – | inactive | inactive | inactive | – | inactive | inactive | inactive
3 | CCC(=O)CC | inactive | inactive | inactive | – | inactive | inactive | inactive | inactive | inactive | inactive
4 | CC/C=C\CCOC(=O)c1ccccc1O | inactive | inactive | inactive | – | inactive | inactive | inactive | – | inactive | inactive
5 | CCCCCCC1(C)CCC(=O)O1 (stereo unspecified) | inactive | inactive | – | inactive | inactive | inactive | inactive | – | – | –
6 | C/C=C(\C)C(=O)OCCc1ccccc1 | inactive | inactive | inactive | – | inactive | inactive | inactive | inactive | inactive | inactive
7 | CC1=C(C(=O)O)N2C(=O)[C@@H](NC(=O)[C@H](N)c3ccccc3)[C@H]2SC1 | inactive | inactive | inactive | – | inactive | inactive | – | inactive | inactive | inactive
8 | OCC1(CO)COCOC1 | inactive | inactive | – | inactive | inactive | inactive | inactive | inactive | – | –
9 | Cc1ccc(N)cc1S(=O)(=O)O | inactive | inactive | – | inactive | inactive | inactive | inactive | inactive | – | –
10 | COc1cc(OC)nc(O[C@H](C(=O)O)C(OC)(c2ccccc2)c2ccccc2)n1 | inactive | inactive | – | inactive | inactive | inactive | inactive | – | – | –
11 | COc1ccc(CCO)cc1 | inactive | inactive | – | inactive | inactive | inactive | inactive | – | – | –
12 | c1ccc(-c2nn[nH]n2)cc1 | inactive | inactive | inactive | – | inactive | inactive | inactive | – | inactive | inactive
13 | Nc1nc(-c2ccccc2)c(Br)c(=O)[nH]1 | inactive | inactive | – | inactive | inactive | inactive | inactive | inactive | inactive | inactive
14 | CCC(C(=O)OCCN1CCOC(c2ccccc2)C1C)c1ccccc1 (stereo unspecified) | inactive | inactive | – | – | inactive | inactive | inactive | – | – | inactive
